# Screening results as filed in PubChem BioAssay.
# Hits are enriched below; roughly 6.5% of the tested compounds scored in any of these assays.
# FMDV antiviral = antivirals against foot and mouth disease virus; FMDV antiviral cell-based qHTS; Potency, µM (doses to about 57.9 µM), inactives show at the top dose activity change, negative = inhibition, hits mostly inhibitors; actives 1.2% (n = 410,000); AID 1159524; calls by dose curve; tested in HEK293T cells; also: read-out not given here; potency is read from the fitted curve at half-maximal effect; nearly all actives have a fitted effect of over 45% in size
# MARV entry inh = Marburg virus entry inhibition | Potency, µM (titrated, usually from 37.8 µM), for inactives: at the highest dose activity change, negative = inhibition, usual class: inhibitors | actives 1.8% (n = 300,000) | Marburg virus pseudotyped entry inhibition, cell reporter; calls by dose curve; tested in HEK293 cells; also: potency is read from the fitted curve at half-maximal effect
# Vaccinia mCherry = vaccinia inhibition (mCherry reporter); Vaccinia virus mCherry reporter infection, fluorescence; Potency, µM (doses to about 36.5 µM), inactives show top-dose activity change, negative = inhibition, actives largely listed as inhibitors; actives 0.63% (n = 310,000); AID 720579; calls by dose curve; tested in A549 cells; also: potency is read from the fitted curve at half-maximal effect; nearly all actives have a fitted effect of over 35% in size
# VACV Venus inh = vaccinia inhibition (Venus reporter); actives 0.46% (n = 330,000); Potency, µM (series often up to 36.5 µM), without a hit: at the highest dose activity change, negative = inhibition, hits mostly inhibitors; Vaccinia virus Venus reporter expression, fluorescence; calls by dose curve; tested in A549 cells; also: potency is read from the fitted curve at half-maximal effect; nearly all actives have a fitted effect of over 30% in size
# HCMV inh = human cytomegalovirus inhibition; actives 4.5% (n = 410,000); activity change, negative = inhibition, % at 57.5 µM; AID 1259415; HFF cells, HCMV-luciferase reporter, 72 h; stronger effect = lower value; in the data active = activity change below about -60%; inconclusive = no clear call, values can overlap the other calls; inactive = above about -39%
#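 Two compound doses tested in HFFs infected with HCMV-luciferase, MOI 1 PFU/cell, 72 h at 37C. Lysate luminescence read with OneGlo; data normalized against buffer-only and 10uM Salinomycin inhibitor controls.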
# LASV entry inh = blocks Lassa virus binding to or entry into cells. Lassa virus pseudotype entry inhibition, cell reporter. Potency, µM (top dose mostly 37.9 µM), without a hit: at the highest dose activity change, negative = inhibition, most hits filed as inhibitors. actives 1.2% (n = 300,000); calls by dose curve; tested in HEK293 cells; also: potency is read from the fitted curve at half-maximal effect; nearly all actives have a fitted effect of over 50% in size
# * marks the source's active call; other numbers are inactive results; i = inactive; ? = inconclusive; nt = not tested or not shown; [ ] = dose if it differs, or a comment. % is scaled to controls: 0 for no effect and ±100 for the full control effect.
SMILES,FMDV antiviral,MARV entry inh,Vaccinia mCherry,VACV Venus inh,HCMV inh,LASV entry inh
Cc1[nH]c2ccccc2c1C(=O)COC(=O)c1c(-c2ccccc2Cl)noc1C,-23%,?,?,?,-74*,-9%
COC(=O)[C@@H]1CC[C@H](C)[C@@H](c2ccc(C)cc2)N1C(=O)c1ccc(C=NO[C@H](C)c2cn([C@@H]3COC[C@@H]3O)nn2)cc1,nt,4%[14.2 µM],nt,nt,nt,-17%[14.3 µM]
CC(C)CCNC(=O)c1cccc(-n2cnc3cccnc32)c1,-8%,nt,-11%,-2%,?,-1%[46.1 µM]
CC(=O)Nc1ccc(C(=O)N/N=C/c2ccccc2OCc2ccccc2)cc1,-1%,?,-20%,-8%,-36,?
CCOC(=O)N(C)[C@H]1C[C@H]2c3[nH]c4ccccc4c3CCN2C[C@H]1[C@H](C)O,-14%,nt,4%,-6%,21,nt
CC(C)N1CCN(Cc2cccc([N+](=O)[O-])c2)CC1,19%,6%[46.1 µM],i,-3%,-40,?
CCCNC(=O)OC[C@H]1O[C@H](CCO/N=C2\C[C@@H](O)[C@@H](O)[C@@H]3[C@@H]4C(=O)N(CC)C(=O)[C@@H]4CC[C@@H]23)C=C[C@@H]1Oc1ccc(OC)cc1,nt,0%[14.2 µM],nt,nt,nt,nt
O=C(Nc1ccc(Cc2nc3ccccc3s2)cc1)c1ccncc1,-27%,?,-24%,-17%,-86*,-12%[46.1 µM]
c1ccc(CSc2nc3ccccc3[nH]2)cc1,17%,?,-13%,-2%,57,?
COC(=O)C1=CO[C@@H](C)[C@H]2CN3CCc4c([nH]c5ccccc45)[C@@H]3C[C@H]12,?,nt,-16%,-16%,-68*,nt
COc1ccc2c(c1)CCC1C2CC[C@@]2(C)C1CC[C@@H]2NCCCCCCN1C(=O)CCC1=O (some centres undefined),nt,?,nt,nt,nt,13µM*
OCCN1CCN(CC(O)COC(c2ccc(F)cc2)c2ccc(F)cc2)CC1 (centres undefined),-2%,2µM*,i,-6%,-16,?
CCOc1cc(-c2nnc(SCC(=O)NCCCOC)nc2-c2ccc(OC)c(OCC)c2)ccc1OC,1%,nt,-12%,-9%,12,-29%[46.1 µM]
COC(=O)C1CCN(Cc2ccc3c(c2)CN(C(=O)c2cc4ccccc4n2C)CCO3)CC1,?,nt,-12%,-5%,nt,nt
COc1cc(OC)c(OC)cc1CN1CCC(n2cc(C(=O)N3CCCCC3)nn2)CC1,-9%,nt,-15%,-12%,nt,nt
CC(C)(C)c1ccc(/C=C2\Oc3cc(OC(=O)N4CCOCC4)ccc3C2=O)cc1,?,?,-11%,-7%,-38,8.9µM*
COc1ccc(CN(C)C(=O)c2ccc(OCC(=O)Nc3cccc(C(F)(F)F)c3)c(OC)c2)c(OC)c1,?,?,-3%,?,-83*,?
C[C@@H]1CN([C@H](C)CO)S(=O)(=O)c2ccc(Br)cc2O[C@@H]1CN(C)C(=O)Nc1ccc(C(F)(F)F)cc1,-18%,nt,?,?,-10,nt
Cc1cc(-c2cc(F)cc3c2OC(CNC(=O)[C@@H]2CCC(=O)N2)C3)ccc1F (some centres undefined),0%,nt,-7%,9%,nt,nt
Cc1ccc(-n2nc3c(N4CCC(C(=O)N5CCCCC5)CC4)nnc(C)c3c2C)cc1,-20%,nt,-30%,-25%,-39,?
Cc1ccc(-c2n[nH]c(=S)n2/N=C/C=C/c2ccccc2[N+](=O)[O-])cc1,-8%,7%,-20%,-7%,30,13µM*
COc1cc(C2c3c(-c4cc(C)ccc4O)n[nH]c3C(=O)N2Cc2cccnc2)cc(OC)c1OC (centres undefined),0%,1%[46.1 µM],-14%,-9%,-10,?
CC(=O)c1ccc([C@@H]2C=C[C@H](O)[C@@H](CO)O2)cc1,nt,23%[14.2 µM],nt,nt,nt,nt
CCOC(=O)C1=C(CNCc2ccc(C)cc2)NC(=O)NC1c1ccc(OC)cc1 (centres undefined),-22%,5µM*,nt,?,15,?
S=C(NCCCN1CCOCC1)Nc1cccc(Cl)c1,5%,-1%,-6%,-22%,-19,13µM*
SMILES,FMDV antiviral,MARV entry inh,Vaccinia mCherry,VACV Venus inh,HCMV inh,LASV entry inh
CCOc1ccc(C(=O)N/N=C(/C)C2C(=O)c3ccccc3C2=O)cc1,-29%,?,i,-7%,40,12%
CCOc1ccc(Nc2cc3n(c(=O)n2)CCc2cc(OC)c(OC)cc2-3)cc1,-8%,-25%,-5%,-23%,8,11µM*
COc1ccc(CN2CCOc3c(cc(-c4ccc(OC)nn4)cc3OC)C2)c(O)c1,9%,nt,-24%,-18%,nt,nt
CN(C)CCN(Cc1ccc(Cl)cc1)c1ccccn1,0%,?,0%,-14%,-62*,?
c1ccc(-c2cn(-c3ccccc3)c3[n+]2CCS3)cc1,?,?,i,-15%,?,?
C[C@]12CCC(=O)C=C1C=CC1C2CC[C@]2(C)C(=O)CCC12 (some centres undefined),-23%,7%,-13%,-16%,-70*,?
c1ccc(Cc2nnc3sc(-c4cccnc4)nn23)cc1,20%,20%,nt,nt,-63*,-24%
Cc1ccc(OCC(=O)NNC(=O)Cn2c(=O)cnc3ccccc32)cc1,7%,14%[46.1 µM],-12%,-2%,-97*,-6%
COc1ccc(N2C(=O)/C(=C/c3cc(C)n(-c4ccc(C)cn4)c3C)C(=O)NC2=S)c(OC)c1,32µM*,nt,nt,nt,27,nt
COc1ccc(NC(=O)N(Cc2cccs2)Cc2cc3cc4c(cc3[nH]c2=O)OCO4)cc1,nt,5%,nt,nt,nt,-2%
O=C([C@@H]1[C@@H](CO)[C@@H]2Cn3c(cccc3=O)[C@H]1N2Cc1cccc(Cl)c1)N1CCOCC1,nt,nt,nt,nt,-7,nt
CSc1nc(SCCN(C)C)c2c3c(sc2n1)COC(C)(C)C3,-6%,?,i,-7%,7,?
COc1ccc(NC(=O)N2c3ccc(OC)cc3[C@@H](NC(C)=O)[C@H](C)[C@H]2c2ccccc2)cc1,nt,nt,nt,nt,18,nt
COC(=O)c1ccc(COc2ccccc2/C=C(\C#N)C(=O)Nc2ccccc2C)cc1,19%,0%,-14%,-9%,35,?
O=C(CCCN1C(=O)C(c2ccccc2)Oc2cccnc21)Nc1ccc(Br)cc1F (centres undefined),-20%,nt,-6%,0%,-105*,-20%[46.1 µM]
CCCCOC(=O)Nc1nnc(-c2ccccc2OC)s1,-2%,8%,nt,3%,-83*,-19%
CCN(CC)c1ccc2c(c1)OC(N)=C(C#N)C2c1cccnc1 (centres undefined),?,?,?,-13%,-85*,?
O=C(C[n+]1ccc(/C=C/c2ccccc2)cc1)c1ccc2c(c1)OCCO2,-23%,?,-15%,-25%,-83*,?
CCC(=O)N(C1=C(NC)C(=O)c2ccccc2C1=O)C(C)C,-17%,nt,?,?,-78*,nt
C=CCn1c(O)c(C(CC)=NCc2cc(OC)cc(OC)c2)c(=O)[nH]c1=O,-29%,?,?,?,140,5.8µM*
O=C(Nc1ccc(OC(F)(F)F)cc1)C1CCN(S(=O)(=O)c2ccc3[nH]c(=O)ccc3c2)CC1,?,nt,3%,6%,-4,-1%[46.1 µM]
O=C(CN1C(=O)c2ccccc2S1(=O)=O)c1ccc(O)c(O)c1,23%,?,?,8%,-15,?
FC(F)(F)c1ccc(N2CCN(Cc3ccc4c(c3)OCO4)CC2)nc1,0%,2%,i,-22%,-64*,-2%
